# L3MBTL1 block – qHTS Assay for the Inhibitors of L3MBTL1 | AID 485360, 2010 | AlphaScreen L3MBTL1–H3K9me1 peptide binding | 230,000 compounds, 0.66% hits | Potency, µM (doses to about 57.1 µM), hits mostly inhibitors | Lethal(3)malignant brain tumor-like protein 1 (Homo sapiens), Q9Y468; also: nearly all actives have a fitted effect of over 60% in size
# Target sequence (Q9Y468 whole entry, looked up): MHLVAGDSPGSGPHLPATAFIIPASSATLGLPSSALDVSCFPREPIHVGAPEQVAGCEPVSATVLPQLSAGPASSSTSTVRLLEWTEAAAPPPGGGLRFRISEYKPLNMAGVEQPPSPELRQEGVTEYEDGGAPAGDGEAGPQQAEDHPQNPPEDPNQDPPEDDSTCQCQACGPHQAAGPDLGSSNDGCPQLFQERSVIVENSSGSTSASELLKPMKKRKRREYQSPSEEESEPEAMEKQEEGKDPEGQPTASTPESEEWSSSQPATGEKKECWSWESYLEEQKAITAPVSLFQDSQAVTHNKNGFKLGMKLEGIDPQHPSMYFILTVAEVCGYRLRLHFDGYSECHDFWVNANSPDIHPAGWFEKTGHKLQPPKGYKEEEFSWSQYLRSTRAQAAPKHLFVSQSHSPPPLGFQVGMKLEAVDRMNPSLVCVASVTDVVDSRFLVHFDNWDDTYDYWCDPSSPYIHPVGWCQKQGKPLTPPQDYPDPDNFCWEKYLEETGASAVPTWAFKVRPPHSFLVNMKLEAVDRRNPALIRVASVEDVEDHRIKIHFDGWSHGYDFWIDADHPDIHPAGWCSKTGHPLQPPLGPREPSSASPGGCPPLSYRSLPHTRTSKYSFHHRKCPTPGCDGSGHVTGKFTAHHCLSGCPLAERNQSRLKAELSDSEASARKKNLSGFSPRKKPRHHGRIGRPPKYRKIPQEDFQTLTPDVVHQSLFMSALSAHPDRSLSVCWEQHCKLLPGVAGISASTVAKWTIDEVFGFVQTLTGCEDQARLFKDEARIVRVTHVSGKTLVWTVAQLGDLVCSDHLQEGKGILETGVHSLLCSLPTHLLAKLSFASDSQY
#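 First, the protein-peptide complex forms for 30 min at room temperature (L3MBTL1 50 nM, biotinylated H3K9me1 peptide 75 nM). Next, compounds are pin-transferred and incubated 30 min. Finally, AlphaScreen beads are added and read after 30 min.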
# JMJD2A Tudor – qHTS Assay for Inhibitors of JMJD2A-Tudor Domain; AlphaScreen JMJD2A-Tudor / H3K4me3 peptide binding; Potency, µM (doses to about 114 µM), usual class: inhibitors; 390,000 compounds, 4.4% hits; also: nearly all actives have a fitted effect of over 50% in size
# G9a block – qHTS Assay for Inhibitors of Histone Lysine Methyltransferase G9a. G9a H3K9 monomethylation, AlphaScreen, 2 h. Potency, µM (doses to about 102 µM), usual class: inhibitors. 350,000 compounds, 8.8% hits; also: nearly all actives have a fitted effect of over 75% in size
#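 Compounds were preincubated with 20 nM G9a for 15 min, after which biotinylated H3K9 peptide (500 nM) and SAM (20 uM) started a 2 h room-temperature reaction. Monomethylated product was quantified by antibody-based AlphaScreen chemiluminescence.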
# BAZ2B block – qHTS Assay for Inhibitors of BAZ2B. Bromodomain adjacent to zinc finger domain protein 2B (Homo sapiens), Q9UIF8. AlphaScreen BAZ2B-H3K14Ac peptide displacement. Potency, µM (series often up to 114 µM), most hits filed as inhibitors. 360,000 compounds, 4.4% hits; also: nearly all actives have a fitted effect of over 60% in size
#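 Compounds, titrated to a top concentration of 110 uM, were incubated 30 min at room temperature with preformed BAZ2B/acetyl-K14 H3 peptide complex (50 nM each). Proximity signal was measured by AlphaScreen after 20 min with beads.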
# HP1b chromo inh – HTS for Inhibitors of HP1-beta Chromodomain Interactions with Methylated Histone Tails; Potency, µM (series often up to 114 µM), usual class: inhibitors; Chromobox protein homolog 1 (Homo sapiens), P83916; 390,000 compounds, 0.56% hits; AlphaScreen HP1-beta / biotin-H3K9me3 peptide binding; AID 540317, 2011; also: nearly all actives have a fitted effect of over 70% in size
#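 HP1-beta protein (50 nM final) preincubated 30 min at room temperature with biotinylated H3(1-18)K9me3 peptide (50 nM) in PBS pH 7.4, 0.01% Tween-20, then compound added for 30 min. AlphaScreen streptavidin donor/nickel chelate acceptor beads (10 ug/mL final), 30 min dark, luminescence read.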
# Numbers stand for hits; i = inactive; ? = inconclusive; nt = no result shown; [ ] = another dose, or the depositor's remark. In the library only some 11% were active in any assay of this set; here they are far more common. Calls follow the shape of the dose curve; as a rule, active = well fitted inhibition curve with a large enough effect; inconclusive = small, poorly fitted or top-dose-only effect; inactive = no such curve, though single readings can be large or run the other way.
SMILES,L3MBTL1 block,JMJD2A Tudor,G9a block,BAZ2B block,HP1b chromo inh
O=C(CSc1nccc(=O)[nH]1)c1cc2ccccc2o1,i,i,i,i,i
COC(=O)C1CCN(S(=O)(=O)CCNC(=O)c2cccc(OC)c2)CC1,i,i,35.5µM,i,i
N=c1oc2ccc3ccccc3c2cc1C(N)=S,i,i,20µM,i,i
CO/N=C(\C(=O)O)c1csc(NN=C(C)C)n1,i,22µM,22µM,i,?
Cc1ccc(-n2c(=O)c3ccc(C(=O)NCc4ccccc4Cl)cc3n(CC(=O)Nc3cccc(F)c3)c2=O)cc1,nt,i,i,nt,i
O=C(O)C1Cc2ccccc2CN1S(=O)(=O)c1ccc2ccccc2c1 (configuration not stated),nt,50µM,7.9µM,50µM,i
CCC1CCCCN1CCn1c(=S)[nH]c2cc(OC)c(OC)cc2c1=O (configuration not stated),i,?,50.1µM,i,i
Cc1ccnn1-c1ccc(C(=O)N2CCCN(S(=O)(=O)c3ccc(F)cc3)CC2)cc1,i,i,i[12.7 µM],i,i
CCC(=O)N1c2ccc(S(=O)(=O)CCC(=O)NCc3ccc4c(c3)OCO4)cc2CC1C (configuration not stated),i,50µM,i[0.501 µM],i,i
O=C(O)CCCCCN1C(=O)C(O)=C(C(=O)/C=C/c2ccccc2)C1c1ccc2c(c1)OCO2 (configuration not stated),i,22µM,50µM,?,i
COc1cc(C(=S)N2CCOCC2)ccc1OC(=O)c1ccc(Br)cc1,i,i,i,i,i
COc1ccc(C(=O)NCc2nnc(SCC(=O)c3ccccc3)o2)cc1,nt,i,i,i,i
S=c1[nH]c2ccccc2n1Cc1ccccc1,i,?,nt,i,?
CCCCC(=O)NC(c1ccc(N(CC)CC)cc1)c1ccc2cccnc2c1O (configuration not stated),?,?,i,45µM,i
CCOc1ccc(C(=O)N(Cc2ccc(C(C)C)cc2)Cc2ccco2)cc1,nt,i,i,i,i
Cc1cc(C)c2c(N)c3cccc(C)c3nc2n1,i,i,?,i,i
COC(=O)c1ccc(OCC2c3cc(OC)c(OC)cc3CCN2C(=O)Cc2ccc(OC)cc2)cc1 (configuration not stated),nt,i,?,i,i
COc1ccc(-c2c(C3C4C=CCCC4(C)C(=O)N3Cc3ccccc3)ccc3ccccc23)cc1OC (configuration not stated),nt,?,nt,nt,i
CC(NCC(O)COc1ccc2ccccc2c1)c1ccccc1 (configuration not stated),nt,0.79µM,14µM,50µM,45µM
C=CCc1cc(OC)ccc1OCC(O)CN1CCN(c2ccc(OC)cc2)CC1 (configuration not stated),i,45µM,28µM,35µM,i
O=C(Oc1ccccc1)c1ccc2nsnc2c1,i,?,?,50µM,i
CCOc1ccc(NC(=O)Cn2c(=O)cc(C)c3c(C)nn(-c4cccc(Cl)c4C)c32)cc1,nt,i,i,i,i
O=C(COC(=O)c1cccc(Cl)c1)Nc1cccc(S(=O)(=O)NC2=NCCC2)c1,i,i,nt,nt,i
Cc1cccc(C)c1NC(=O)c1nc(S(=O)(=O)Cc2ccccc2)ncc1Cl,nt,i,?,i,i
COc1cc(NS(=O)(=O)c2ccc(Nc3nc(-c4ccccc4)cs3)cc2)nc(OC)n1,i,?,?,50µM,i
SMILES,L3MBTL1 block,JMJD2A Tudor,G9a block,BAZ2B block,HP1b chromo inh
CCC(=O)NNC(=S)NC(=O)c1ccc(C)cc1,i,?,i[0.501 µM],i,i
O=[N+]([O-])c1ccccc1S(=O)(=O)Nc1cccc(-c2ccc(N3CCCC3)nn2)c1,i,i,i[2.33 µM],i,i
C/C(=N\Nc1ccccc1)c1c(O)cc(C)oc1=O,i,i,2.51µM,i,i
Cc1cc2c(s1)c1cnn(Cc3ccc(OC(F)F)cc3)c(=O)c1n2C,nt,i,nt,nt,nt
O=C(O)Cc1cc(F)c(S(=O)(=O)N2CCN(S(=O)(=O)c3ccc4c(c3)OCCO4)CC2)cc1F,nt,i,nt,nt,nt
CC[N+]1(CC(O)COC2CC(C)CC(C)(C)C2)CCOCC1 (configuration not stated),nt,20µM,i[12.7 µM],i,i
O=C(O)c1ccc(N2C(=O)/C(=C\c3ccccc3)N=C2c2ccccc2)cc1,nt,i,i,i,i
CC(C)c1ccc(Nc2nc(Nc3ccc(Cl)cc3)nc(N3CCOCC3)n2)cc1,nt,i,nt,nt,i
Cc1ccccc1OCCCn1c(-c2ccc(Cl)cc2)nc2ccccc2c1=O,nt,i,i,i,i
CCc1nnc(NS(=O)(=O)c2ccc(NC(=S)NC(=O)c3ccccc3)cc2)s1,i,?,?,?,i
CCCCOc1ccc(-c2n[nH]c(=S)n2Cc2ccccc2)cc1,nt,i,20µM,i,i
Cc1ccc(O)c(N=CC2=C(O)c3ccccc3C2=O)c1,?,?,32µM,40µM,i
COc1ccccc1OCCCCOc1ccccc1C(C)=O,i,i,?,i,i
O=S(=O)(c1ccc2c(c1)CCCN2)N1CCCC1,i,i,i[2.33 µM],i,i
COc1ccc(Br)c2oc(S)cc(=O)c12,i,35.5µM,7.08µM,i,i
O=C1CCCC(=O)C1CS(=O)(=O)c1ccccc1,nt,i,3.2µM,i,i
O=c1[nH]c2ccccc2n1Cc1ccccc1,i,i,i,i,i
CCS(=O)(=O)c1nc(NC(C)=O)n[nH]1,i,i[11.4 µM],5.6µM,50µM,i
C=CCc1ccccc1OCCSc1nc2ccc([N+](=O)[O-])cc2s1,i,i,20µM,i,i
COc1ccc(N2CCN(C(CNC(=O)c3cccs3)c3ccco3)CC2)cc1 (configuration not stated),i,?,44.7µM,?,?
O=C(NC1CCCCCC1)c1cc(-c2ccccn2)nc2ccccc12,i,i,i,i,i
Oc1ccccc1C(=S)N1CCCCC1,i,i,10µM,i,i
CCCC12CN3CC(CCC)(CN(C1)C3c1ccc(OCc3ccccc3)cc1)C2=O (configuration not stated),nt,i,i,i,i
O=C(O)c1cc(-c2cc3ccccc3o2)nn1-c1ccccc1,i,i,45µM,nt,i
COc1ccc(NC(=O)c2ccc3c(c2)C(=O)N(Cc2ccncc2)C3=O)cc1S(N)(=O)=O,i,i,nt,nt,i
